Source: publication PMC11062922 (Nature Chemical Biology, 2023)

Assays:
Set-up in all cases: species or system human, MV4-11 + K-562 + COLO205 + SK-N-BE2 + OVCAR-8
PRKCZ = conditions: read-out: apparent Kd; compound concentrations: 100 nM and 1000 nM (sheet 'Samples'), CATDS: 1.7514325716089001E-2; n = 1
RPS6KB1 = conditions: read-out: apparent Kd; compound concentrations: 100 nM and 1000 nM (sheet 'Samples'), CATDS: 7.08215510279748E-2; n = 1
NEK1 = conditions: read-out: apparent Kd; compound concentrations: 100 nM and 1000 nM (sheet 'Samples'), CATDS: 0.147931725525974; n = 1
MAP3K5 = conditions: read-out: apparent Kd; compound concentrations: 100 nM and 1000 nM (sheet 'Samples'), CATDS: 5.5720140806326597E-2; n = 1
RAF1 = conditions: read-out: apparent Kd; compound concentrations: 100 nM and 1000 nM (sheet 'Samples'), CATDS: 0.155550656381887; n = 1
PHKG2 = conditions: read-out: apparent Kd; compound concentrations: 100 nM and 1000 nM (sheet 'Samples'), CATDS: 8.5402919050668602E-3; n = 1
PRKACA = conditions: read-out: apparent Kd; compound concentrations: 100 nM and 1000 nM (sheet 'Samples'), CATDS: 7.7130843989671599E-3; n = 1
TESK2 = conditions: read-out: apparent Kd; compound concentrations:100 nM and 1000 nM (sheet 'Samples'); n = 1
PI4KB = conditions: read-out: apparent Kd; compound concentrations: 100 nM and 1000 nM (sheet 'Samples'), CATDS: 0.18067625739165599; n = 1
PIK3C2B = conditions: read-out: apparent Kd; compound concentrations: 100 nM and 1000 nM (sheet 'Samples'), CATDS: 3.01337612448444E-2; n = 1
FES = conditions: read-out: apparent Kd; compound concentrations: 100 nM and 1000 nM (sheet 'Samples'), CATDS: 3.8230279183827799E-2; n = 1
MAPK3 = conditions: read-out: apparent Kd; compound concentrations:100 nM and 1000 nM (sheet 'Samples'); n = 1
CLK3 = conditions: read-out: apparent Kd; compound concentrations: 100 nM and 1000 nM (sheet 'Samples'), CATDS: 1.8485003347971998E-2; n = 1
NTRK1 = conditions: read-out: apparent Kd; compound concentrations: 100 nM and 1000 nM (sheet 'Samples'), CATDS: 1.31353956305182E-2; n = 1
RPS6KA1 = conditions: read-out: apparent Kd; compound concentrations: 100 nM and 1000 nM (sheet 'Samples'), CATDS: 1.0541415060752299E-2; n = 1
NEK9 = conditions: read-out: apparent Kd; compound concentrations: 100 nM and 1000 nM (sheet 'Samples'), CATDS: 2.1458730065113701E-2; n = 1
MAP2K3 = conditions: read-out: apparent Kd; compound concentrations:100 nM and 1000 nM (sheet 'Samples'); n = 1
PIK3CB = conditions: read-out: apparent Kd; compound concentrations:100 nM and 1000 nM (sheet 'Samples'); n = 1
SLC25A5 = conditions: read-out: apparent Kd; compound concentrations:100 nM and 1000 nM (sheet 'Samples'); n = 1
SMG1 = conditions: read-out: apparent Kd; compound concentrations: 100 nM and 1000 nM (sheet 'Samples'), CATDS: 0.40091827457547202; n = 1

**Q.** How did the potency estimated from few doses (PRKCZ) turn out when `Cl.Cl.Cl.c1ccc(Oc2ccc(Nc3ccnc4cc(-c5ccc(CN6CCNCC6)o5)ccc34)cc2)nc1.c1ccc(Oc2ccc(Nc3ccnc4cc(-c5ccc(CN6CCNCC6)o5)ccc34)cc2)nc1` [GW567142A] was run?
**A.** Its potency estimated from few doses is 1820 nM.

**Q.** Which potency estimated from few doses (RPS6KB1) does the source give for `O=C1N=C(NCCc2ccccc2F)S/C1=C\c1ccc2ncccc2c1` [RO4498483-000] here?
**A.** Its potency estimated from few doses is 1720 nM.

**Q.** Which potency estimated from few doses (NEK1) does the source give for `COc1cc(Nc2nccc(N3CCC(NC(=O)c4cccc(C#N)c4)C3)n2)cc(OC)c1OC` (centres unmarked) [GSK1379751A] here?
**A.** Its potency estimated from few doses is 1860 nM.

**Q.** How did the potency estimated from few doses (MAP3K5) turn out when `CNC1=NC(=O)/C(=C/c2ccc3ncccc3c2)S1` [RO4595949-000] was run?
**A.** Its potency estimated from few doses is 1240 nM.

**Q.** `CCc1nc(-c2cccc(N(C)S(=O)(=O)c3ccccc3)c2)c(-c2ccnc(Nc3ccc(N4CCN(C(C)=O)CC4)nc3)n2)s1` [GSK1645895A] was tested. Which potency estimated from few doses (RAF1) did it give?
**A.** Its potency estimated from few doses is 1420 nM.

**Q.** With `O=C1N=C(NCc2cccs2)SC1Cc1ccc2ncccc2c1` (centres unmarked) [RO4629078-000] as the molecule, how does the potency estimated from few doses (PHKG2) read?
**A.** The potency estimated from few doses was 1040 nM.

**Q.** And the potency estimated from few doses (PRKACA)?
**A.** Its potency estimated from few doses is 1470 nM.

**Q.** Which potency estimated from few doses (TESK2) does the source give for `CCn1cc(-c2ccnc3[nH]c(-c4cccc(CN(C)C)c4)cc23)c(-c2ccc(NC(=O)N(C)C)cc2)n1` [GSK1070916] here?
**A.** Its potency estimated from few doses is 1310 nM.

**Q.** For `CS(=O)(=O)c1ccc(-c2cnc(N)c(C(=O)Nc3ccccc3)n2)cc1` [VE-821], which potency estimated from few doses (PI4KB) is on record?
**A.** The potency estimated from few doses was 812 nM.

**Q.** With `O=S(=O)(CCOCc1ccc(-c2ccc3ncnc(Nc4ccc(OCc5cccc(F)c5)c(Cl)c4)c3c2)o1)c1ccccc1` [GW615311X] as the molecule, how does the potency estimated from few doses (PIK3C2B) read?
**A.** Its potency estimated from few doses is 1160 nM.

**Q.** How did the potency estimated from few doses (FES) turn out when `CN1CCN(Cc2ccc(NC(=O)Nc3ccc(N(C)c4ccnc(Nc5ccc(CS(C)(=O)=O)cc5)n4)cc3)cc2)CC1.Cl` [GW827654A] was run?
**A.** The potency estimated from few doses was 1230 nM.

**Q.** For `N#Cc1cccc(Nc2nccc(-c3cnn4ncccc34)n2)c1` [GW778894X], which potency estimated from few doses (MAPK3) is on record?
**A.** The potency estimated from few doses was 975 nM.

**Q.** `CNC(=O)c1ccccc1Nc1nc(Nc2cccc(CS(C)(=O)=O)c2)ncc1C.O=CO` [GSK1520489A] was tested. Which potency estimated from few doses (CLK3) did it give?
**A.** Its potency estimated from few doses is 167 nM.

**Q.** What about the potency estimated from few doses (NTRK1) of the same molecule?
**A.** Its potency estimated from few doses is 438 nM.

**Q.** What about the potency estimated from few doses (RPS6KA1) of the same molecule?
**A.** The potency estimated from few doses was 1010 nM.

**Q.** For `CC(C)c1nc(-c2cccc(NS(=O)(=O)c3c(F)cccc3F)c2F)c(-c2ccnc(Nc3ccc(N4CCOCC4)nc3)n2)s1` [GSK2008607A], which potency estimated from few doses (NEK9) is on record?
**A.** Its potency estimated from few doses is 1100 nM.

**Q.** With `Nc1nc(N)c2nc(-c3ccccc3)[nH]c2n1` [SKF-12778] as the molecule, how does the potency estimated from few doses (MAP2K3) read?
**A.** The potency estimated from few doses was 2020 nM.

**Q.** What about the potency estimated from few doses (PIK3CB) of the same molecule?
**A.** Its potency estimated from few doses is 790 nM.

**Q.** And the potency estimated from few doses (SLC25A5)?
**A.** The potency estimated from few doses was 1960 nM.

**Q.** `COc1ccc(-c2ccncc2)cc1C(N)=O` [GSK605714A] was tested. Which potency estimated from few doses (SMG1) did it give?
**A.** The potency estimated from few doses was 1830 nM.
